What all share (experiment): DAPPL (digital affinity profiling via proximity ligation, sequencing); 10 mM Tris-HCl pH 7.5, 50 mM NaCl, 1 mM DTT, 4% glycerol, room temperature, 30 min; GST-TFs on glutathione beads, 16-mer random dsDNA library, 0.1% formaldehyde crosslink after washing; high values mean tight binding
One test addresses T1, FEV (Homo sapiens, UniProt Q99581 1-238).
T1 sequence: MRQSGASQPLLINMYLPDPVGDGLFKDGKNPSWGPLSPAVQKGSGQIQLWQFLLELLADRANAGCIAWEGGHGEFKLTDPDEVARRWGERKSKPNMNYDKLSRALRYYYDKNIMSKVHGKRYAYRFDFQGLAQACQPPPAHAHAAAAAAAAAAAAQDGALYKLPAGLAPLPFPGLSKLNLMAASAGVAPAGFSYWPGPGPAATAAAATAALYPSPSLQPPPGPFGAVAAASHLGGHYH
Particulars: protein: recombinant; tags: N-terminal GST; dsDNA, one strand shown. Summed up: (§1)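 Sequencing on an Illumina NextSeq500 followed washing, crosslinking with 0.1% formaldehyde, proximity ligation (BsaI/T4 ligase, 1 h, 37 °C) and PCR amplification of pools that had been incubated for 30 min at room temperature with 200 nmole of a random double-stranded 16-mer DNA library in Tris/NaCl/DTT/glycerol buffer. Each pool held DNA-barcoded human transcription factors, expressed in yeast as GST fusions and captured on glutathione beads, plus a tag-only sample. Binding signal is a hexamer's read frequency for a factor divided by its frequency in the tag-only sample.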

The target of another test is ETV5 (Homo sapiens, UniProt P41161 1-510). Conditions: protein: recombinant; tags: N-terminal GST; dsDNA, one strand shown. Summed up: as §1
In the next test the target is HSF1 (Homo sapiens, UniProt Q00613 1-529). Conditions: protein: recombinant; tags: N-terminal GST; chain copies: 3; dsDNA, one strand shown. In outline: as §1
For the next test, the target named is T2, SPIC (Homo sapiens, UniProt Q8N5J4 1-248).
T2 sequence: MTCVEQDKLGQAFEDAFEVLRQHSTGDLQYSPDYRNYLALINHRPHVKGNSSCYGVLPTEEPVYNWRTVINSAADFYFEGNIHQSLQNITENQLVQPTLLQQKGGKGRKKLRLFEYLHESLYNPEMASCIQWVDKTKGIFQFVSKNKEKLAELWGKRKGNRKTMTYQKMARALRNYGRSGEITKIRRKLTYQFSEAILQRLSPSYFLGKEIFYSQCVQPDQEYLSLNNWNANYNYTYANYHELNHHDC
Particulars: protein: recombinant; tags: N-terminal GST; dsDNA, one strand shown. Summed up:
as §1

For the next test, the target named is ELF4 (Homo sapiens, UniProt Q99607 1-663). Conditions: protein: recombinant; tags: N-terminal GST; dsDNA, one strand shown. In outline: as §1
The target of another test is T3, ELK4 (Homo sapiens, UniProt P28324-2 1-405).
T3 sequence: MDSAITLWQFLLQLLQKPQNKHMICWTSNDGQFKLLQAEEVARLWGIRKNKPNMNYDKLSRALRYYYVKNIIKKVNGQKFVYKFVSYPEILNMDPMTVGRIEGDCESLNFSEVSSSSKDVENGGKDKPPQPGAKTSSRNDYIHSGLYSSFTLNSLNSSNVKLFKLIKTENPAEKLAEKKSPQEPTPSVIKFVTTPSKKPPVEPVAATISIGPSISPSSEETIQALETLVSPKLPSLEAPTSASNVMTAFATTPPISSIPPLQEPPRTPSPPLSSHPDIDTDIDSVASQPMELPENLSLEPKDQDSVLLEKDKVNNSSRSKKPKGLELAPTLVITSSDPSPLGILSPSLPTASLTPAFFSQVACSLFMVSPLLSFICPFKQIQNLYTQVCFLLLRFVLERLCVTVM
Particulars: protein: recombinant; tags: N-terminal GST; dsDNA, one strand shown. Summed up:
as §1

Another test concerns the target T4, ETV2 (Homo sapiens, UniProt O00321 1-342).
T4 sequence: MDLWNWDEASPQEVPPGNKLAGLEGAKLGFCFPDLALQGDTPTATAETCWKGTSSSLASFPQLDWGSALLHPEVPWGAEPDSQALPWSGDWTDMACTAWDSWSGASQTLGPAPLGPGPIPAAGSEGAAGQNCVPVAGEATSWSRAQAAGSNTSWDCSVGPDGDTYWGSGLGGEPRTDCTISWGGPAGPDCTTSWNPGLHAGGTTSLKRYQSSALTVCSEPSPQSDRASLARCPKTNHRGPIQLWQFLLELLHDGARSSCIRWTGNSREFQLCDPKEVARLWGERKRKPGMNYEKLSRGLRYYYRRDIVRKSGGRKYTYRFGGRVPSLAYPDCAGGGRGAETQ
Conditions: protein: recombinant; tags: N-terminal GST; dsDNA, one strand shown. Summed up:
as §1

The target of a further test is T5, ELF3 (Homo sapiens, UniProt P78545 1-371).
T5 sequence: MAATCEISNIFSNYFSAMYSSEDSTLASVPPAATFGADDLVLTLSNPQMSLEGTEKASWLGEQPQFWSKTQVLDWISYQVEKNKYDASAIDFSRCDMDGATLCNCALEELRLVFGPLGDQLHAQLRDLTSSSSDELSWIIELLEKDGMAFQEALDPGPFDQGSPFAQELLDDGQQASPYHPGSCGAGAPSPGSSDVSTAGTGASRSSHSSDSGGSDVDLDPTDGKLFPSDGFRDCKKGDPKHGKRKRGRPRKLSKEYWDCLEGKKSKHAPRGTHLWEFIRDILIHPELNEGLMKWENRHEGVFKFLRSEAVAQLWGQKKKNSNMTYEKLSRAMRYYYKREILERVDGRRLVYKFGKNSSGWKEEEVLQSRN
Conditions: protein: recombinant; tags: N-terminal GST; dsDNA, one strand shown. In outline:
as §1

The next test addresses CRX (Homo sapiens, UniProt O43186 1-299). Particulars: protein: recombinant; tags: N-terminal GST; dsDNA, one strand shown. In outline: as §1
The target of another test is ETV1 (Homo sapiens, UniProt P50549 1-477). Particulars: protein: recombinant; tags: N-terminal GST; dsDNA, one strand shown. Summed up:
as §1

In a further test the target is T6, ERF (Homo sapiens, UniProt P50548 1-548).
T6 sequence: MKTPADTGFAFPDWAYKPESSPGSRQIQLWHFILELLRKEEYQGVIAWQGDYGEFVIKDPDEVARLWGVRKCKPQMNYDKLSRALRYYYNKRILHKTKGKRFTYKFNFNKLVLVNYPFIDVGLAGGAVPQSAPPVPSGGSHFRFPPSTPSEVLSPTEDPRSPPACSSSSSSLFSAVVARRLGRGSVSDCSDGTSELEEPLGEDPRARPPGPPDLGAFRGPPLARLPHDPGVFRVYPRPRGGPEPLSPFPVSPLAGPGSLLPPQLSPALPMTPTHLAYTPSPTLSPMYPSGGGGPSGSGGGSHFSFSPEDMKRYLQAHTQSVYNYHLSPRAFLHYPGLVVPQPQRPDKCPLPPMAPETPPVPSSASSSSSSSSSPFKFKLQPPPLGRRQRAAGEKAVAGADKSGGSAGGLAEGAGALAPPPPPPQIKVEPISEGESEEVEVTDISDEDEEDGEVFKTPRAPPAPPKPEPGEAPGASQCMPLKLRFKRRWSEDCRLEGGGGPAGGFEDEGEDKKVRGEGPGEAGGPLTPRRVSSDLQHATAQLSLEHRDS
Conditions: protein: recombinant; tags: N-terminal GST; dsDNA, one strand shown. Summed up:
as §1

For another test, the target named is T7, ETV3L (Homo sapiens, UniProt Q6ZN32 1-361).
T7 sequence: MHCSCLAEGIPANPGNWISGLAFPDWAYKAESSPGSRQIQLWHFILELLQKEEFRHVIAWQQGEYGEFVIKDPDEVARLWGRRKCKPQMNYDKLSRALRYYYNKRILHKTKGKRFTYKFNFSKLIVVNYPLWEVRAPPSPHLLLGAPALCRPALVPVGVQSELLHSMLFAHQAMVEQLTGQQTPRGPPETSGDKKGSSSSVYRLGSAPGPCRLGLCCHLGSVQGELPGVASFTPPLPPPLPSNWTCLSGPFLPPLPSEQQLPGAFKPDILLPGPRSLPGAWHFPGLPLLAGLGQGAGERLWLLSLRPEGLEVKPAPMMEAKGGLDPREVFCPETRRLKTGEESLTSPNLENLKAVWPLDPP
Particulars: protein: recombinant; tags: N-terminal GST; dsDNA, one strand shown. Summed up: as §1

A further test has as its target T8, ETS2 (Homo sapiens, UniProt P15036 1-469).
T8 sequence: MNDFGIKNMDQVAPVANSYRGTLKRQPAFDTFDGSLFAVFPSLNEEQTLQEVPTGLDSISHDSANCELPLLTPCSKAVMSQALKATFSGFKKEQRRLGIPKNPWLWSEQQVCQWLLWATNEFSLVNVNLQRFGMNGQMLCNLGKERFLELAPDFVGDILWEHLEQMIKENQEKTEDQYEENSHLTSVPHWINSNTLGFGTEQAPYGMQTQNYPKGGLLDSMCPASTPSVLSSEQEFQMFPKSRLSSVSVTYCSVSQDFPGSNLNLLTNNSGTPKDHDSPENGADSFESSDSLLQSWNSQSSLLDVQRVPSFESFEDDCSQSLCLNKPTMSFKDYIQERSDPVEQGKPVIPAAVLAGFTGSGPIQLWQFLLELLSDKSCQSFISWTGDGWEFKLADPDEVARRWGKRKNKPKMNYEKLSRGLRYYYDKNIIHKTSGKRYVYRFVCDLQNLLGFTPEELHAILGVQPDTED
Particulars: protein: recombinant; tags: N-terminal GST; dsDNA, one strand shown. Summed up: as §1

Another test addresses T9, SPDEF (Homo sapiens, UniProt O95238 1-335).
T9 sequence: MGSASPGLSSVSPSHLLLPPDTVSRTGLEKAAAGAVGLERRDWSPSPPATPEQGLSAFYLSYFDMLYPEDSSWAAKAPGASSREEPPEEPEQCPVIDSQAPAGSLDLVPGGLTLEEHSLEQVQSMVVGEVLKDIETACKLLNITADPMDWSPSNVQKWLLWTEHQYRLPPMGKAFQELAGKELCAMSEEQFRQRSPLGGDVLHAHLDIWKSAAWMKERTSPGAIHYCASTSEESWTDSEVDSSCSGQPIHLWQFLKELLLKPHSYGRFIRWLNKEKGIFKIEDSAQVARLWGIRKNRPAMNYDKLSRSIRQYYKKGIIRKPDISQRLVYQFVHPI
Conditions: protein: recombinant; tags: N-terminal GST; dsDNA, one strand shown. Summed up: as §1

The target of a further test is T10, ETV7 (Homo sapiens, UniProt Q9Y603 1-341).
T10 sequence: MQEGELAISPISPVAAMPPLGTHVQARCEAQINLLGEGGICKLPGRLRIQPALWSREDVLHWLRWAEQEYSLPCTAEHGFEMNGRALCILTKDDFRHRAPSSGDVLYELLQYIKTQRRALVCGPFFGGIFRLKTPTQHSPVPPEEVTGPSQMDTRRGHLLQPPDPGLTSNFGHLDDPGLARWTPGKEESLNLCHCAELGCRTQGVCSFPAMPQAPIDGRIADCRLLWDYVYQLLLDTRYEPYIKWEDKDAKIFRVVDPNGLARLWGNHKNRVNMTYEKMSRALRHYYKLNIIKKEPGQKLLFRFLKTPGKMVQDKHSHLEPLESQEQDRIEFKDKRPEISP
Conditions: protein: recombinant; tags: N-terminal GST; dsDNA, one strand shown. In outline:
as §1

Another test has as its target T11, ELF5 (Homo sapiens, UniProt Q9UKW6-2 1-255).
T11 sequence: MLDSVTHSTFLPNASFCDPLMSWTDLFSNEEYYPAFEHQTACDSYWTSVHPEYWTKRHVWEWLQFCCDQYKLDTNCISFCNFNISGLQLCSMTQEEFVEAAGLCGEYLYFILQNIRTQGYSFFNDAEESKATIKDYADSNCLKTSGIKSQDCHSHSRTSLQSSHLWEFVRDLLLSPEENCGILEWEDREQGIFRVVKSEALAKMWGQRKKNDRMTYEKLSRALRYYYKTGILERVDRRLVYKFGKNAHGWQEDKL
Particulars: protein: recombinant; tags: N-terminal GST; dsDNA, one strand shown. Summed up:
as §1

The target of a further test is T12, ETV3 (Homo sapiens, UniProt P41162-2 1-143).
T12 sequence: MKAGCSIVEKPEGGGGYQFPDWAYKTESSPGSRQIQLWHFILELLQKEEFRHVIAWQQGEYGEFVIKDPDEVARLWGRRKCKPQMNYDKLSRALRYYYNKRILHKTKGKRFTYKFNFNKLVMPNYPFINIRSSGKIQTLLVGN
Particulars: protein: recombinant; tags: N-terminal GST; dsDNA, one strand shown. Summed up:
as §1

A further test addresses ETV6 (Homo sapiens, UniProt P41212 1-452). Conditions: protein: recombinant; tags: N-terminal GST; dsDNA, one strand shown. In outline: as §1

The source of these data is article PMC7862700, “An all-to-all approach to the identification of sequence-specific readers for epigenetic DNA modifications on cytosine”.

Sequence of HSF1 (Q00613 whole entry): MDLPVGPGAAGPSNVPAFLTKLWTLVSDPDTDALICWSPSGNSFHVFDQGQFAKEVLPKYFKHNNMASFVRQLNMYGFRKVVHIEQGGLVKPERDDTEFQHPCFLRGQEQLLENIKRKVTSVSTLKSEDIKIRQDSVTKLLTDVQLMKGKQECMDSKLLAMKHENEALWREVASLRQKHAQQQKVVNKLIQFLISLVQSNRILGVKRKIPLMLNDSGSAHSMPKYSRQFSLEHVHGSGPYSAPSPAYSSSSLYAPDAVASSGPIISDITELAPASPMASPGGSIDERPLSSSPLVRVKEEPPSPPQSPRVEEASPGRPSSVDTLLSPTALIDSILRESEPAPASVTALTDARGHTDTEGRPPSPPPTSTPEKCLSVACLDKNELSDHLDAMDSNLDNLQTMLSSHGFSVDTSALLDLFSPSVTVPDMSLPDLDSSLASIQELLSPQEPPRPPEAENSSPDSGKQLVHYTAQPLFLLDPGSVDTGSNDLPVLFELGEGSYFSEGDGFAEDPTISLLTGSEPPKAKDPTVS
Sequence of ETV6 (P41212 whole entry): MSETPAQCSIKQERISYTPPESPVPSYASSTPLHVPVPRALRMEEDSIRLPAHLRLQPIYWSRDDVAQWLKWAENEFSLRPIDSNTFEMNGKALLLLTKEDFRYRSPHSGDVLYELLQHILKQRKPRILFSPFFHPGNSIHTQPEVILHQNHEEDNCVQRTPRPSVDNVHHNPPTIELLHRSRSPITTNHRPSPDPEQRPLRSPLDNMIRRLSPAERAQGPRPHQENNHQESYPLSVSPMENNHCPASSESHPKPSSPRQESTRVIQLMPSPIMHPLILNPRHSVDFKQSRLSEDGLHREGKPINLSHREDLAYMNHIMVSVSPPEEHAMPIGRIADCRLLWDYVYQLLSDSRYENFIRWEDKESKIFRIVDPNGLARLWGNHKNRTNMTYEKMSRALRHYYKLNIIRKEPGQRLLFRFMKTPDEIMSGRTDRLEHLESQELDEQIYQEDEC
Sequence of ETV5 (P41161 whole entry): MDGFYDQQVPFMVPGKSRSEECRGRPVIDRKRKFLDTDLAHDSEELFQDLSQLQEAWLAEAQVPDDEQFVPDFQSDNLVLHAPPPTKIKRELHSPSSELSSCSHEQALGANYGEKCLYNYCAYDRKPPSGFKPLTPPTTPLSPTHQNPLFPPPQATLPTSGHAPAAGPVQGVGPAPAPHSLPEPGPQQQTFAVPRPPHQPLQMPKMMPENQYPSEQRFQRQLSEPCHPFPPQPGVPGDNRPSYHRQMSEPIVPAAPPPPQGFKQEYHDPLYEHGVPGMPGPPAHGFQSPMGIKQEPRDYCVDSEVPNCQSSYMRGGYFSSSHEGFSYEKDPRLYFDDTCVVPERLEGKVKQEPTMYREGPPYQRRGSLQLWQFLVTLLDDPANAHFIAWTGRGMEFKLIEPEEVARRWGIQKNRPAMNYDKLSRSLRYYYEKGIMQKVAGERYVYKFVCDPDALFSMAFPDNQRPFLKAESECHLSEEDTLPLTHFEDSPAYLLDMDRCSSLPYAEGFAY
Sequence of ETV1 (P50549 whole entry): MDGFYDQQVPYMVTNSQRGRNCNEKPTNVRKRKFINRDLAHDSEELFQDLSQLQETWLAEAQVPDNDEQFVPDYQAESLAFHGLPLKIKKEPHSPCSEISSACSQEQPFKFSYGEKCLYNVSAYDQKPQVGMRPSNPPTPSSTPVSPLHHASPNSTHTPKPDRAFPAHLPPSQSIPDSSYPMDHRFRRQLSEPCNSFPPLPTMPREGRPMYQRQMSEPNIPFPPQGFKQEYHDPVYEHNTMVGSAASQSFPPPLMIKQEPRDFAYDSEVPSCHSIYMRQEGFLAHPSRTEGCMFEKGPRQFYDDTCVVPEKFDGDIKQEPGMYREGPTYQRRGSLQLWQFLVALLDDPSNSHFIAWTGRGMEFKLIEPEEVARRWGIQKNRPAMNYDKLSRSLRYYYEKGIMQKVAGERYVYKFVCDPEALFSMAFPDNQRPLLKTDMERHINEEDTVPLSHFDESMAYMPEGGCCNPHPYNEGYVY
Sequence of ELF4 (Q99607 whole entry): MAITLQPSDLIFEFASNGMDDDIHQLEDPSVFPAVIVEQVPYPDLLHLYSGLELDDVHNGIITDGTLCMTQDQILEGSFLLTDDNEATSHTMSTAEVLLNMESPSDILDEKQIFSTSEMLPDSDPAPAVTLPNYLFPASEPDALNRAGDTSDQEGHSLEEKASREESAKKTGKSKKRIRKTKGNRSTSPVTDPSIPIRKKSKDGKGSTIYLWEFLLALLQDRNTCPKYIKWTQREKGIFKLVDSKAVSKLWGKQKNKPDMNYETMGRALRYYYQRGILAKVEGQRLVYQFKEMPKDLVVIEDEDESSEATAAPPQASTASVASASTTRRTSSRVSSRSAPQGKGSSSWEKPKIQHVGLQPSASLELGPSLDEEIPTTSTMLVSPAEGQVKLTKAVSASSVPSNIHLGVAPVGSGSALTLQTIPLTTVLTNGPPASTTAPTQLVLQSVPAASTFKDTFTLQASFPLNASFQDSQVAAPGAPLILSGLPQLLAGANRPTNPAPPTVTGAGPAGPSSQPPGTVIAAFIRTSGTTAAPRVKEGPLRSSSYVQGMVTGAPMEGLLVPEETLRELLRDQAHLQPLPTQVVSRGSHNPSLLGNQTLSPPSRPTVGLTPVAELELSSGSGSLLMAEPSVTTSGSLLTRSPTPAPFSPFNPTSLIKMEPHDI
Sequence of CRX (O43186 whole entry): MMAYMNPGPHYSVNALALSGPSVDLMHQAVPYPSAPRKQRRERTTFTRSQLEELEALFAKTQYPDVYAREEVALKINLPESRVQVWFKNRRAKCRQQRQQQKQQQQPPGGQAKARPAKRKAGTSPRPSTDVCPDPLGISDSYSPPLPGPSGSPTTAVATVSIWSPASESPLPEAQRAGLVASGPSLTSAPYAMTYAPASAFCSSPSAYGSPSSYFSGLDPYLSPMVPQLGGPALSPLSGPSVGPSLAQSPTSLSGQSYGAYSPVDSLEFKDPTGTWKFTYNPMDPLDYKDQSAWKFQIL

As to AAACCT, the binding signal was 1.08 fold enrichment (6-mer frequency, TF over GST control) with FEV; 1.13 fold enrichment (6-mer frequency, TF over GST control) with ETV5; 1.15 fold enrichment (6-mer frequency, TF over GST control) with HSF1; 1.09 fold enrichment (6-mer frequency, TF over GST control) with SPIC; 1.16 fold enrichment (6-mer frequency, TF over GST control) with ELF4; 1.2 fold enrichment (6-mer frequency, TF over GST control) in the test with ELK4. For the same sequence, the binding signal in the test with ETV2 is 1.19 fold enrichment (6-mer frequency, TF over GST control); with ELF3, 1.19 fold enrichment (6-mer frequency, TF over GST control); with CRX, 1.24 fold enrichment (6-mer frequency, TF over GST control); in the test with ETV1, 1.15 fold enrichment (6-mer frequency, TF over GST control); in the test with ERF, 1.18 fold enrichment (6-mer frequency, TF over GST control); with ETV3L, 1.07 fold enrichment (6-mer frequency, TF over GST control). The binding signal is 1.13 fold enrichment (6-mer frequency, TF over GST control) with ETS2; 1.05 fold enrichment (6-mer frequency, TF over GST control) with SPDEF; 1.16 fold enrichment (6-mer frequency, TF over GST control) in the test with ETV7; 1.13 fold enrichment (6-mer frequency, TF over GST control) in the test with ELF5; 1.1 fold enrichment (6-mer frequency, TF over GST control) with ETV3; 1.16 fold enrichment (6-mer frequency, TF over GST control) in the test with ETV6.
